# In PubChem BioAssay (NCATS):
# Inconclusive results are not listed. Values without a mark were called inactive. Active and inactive are the calls of the source. The call rests on the fitted dose curve; in most records, active means well fitted inhibition curve with a large enough effect; inconclusive means small, poorly fitted or top-dose-only effect; inactive means flat fitted curve, though single readings scatter. Non-standard residues stand in square brackets, D forms with d. Residues, ends and D or L forms follow the SMILES beside them. Orn = NCCC[C@H](N)C(=O)O
# Test: P-glycoprotein substrates identified in KB-8-5-11 adenocarcinoma cell line, qHTS therapeutic library screen (AID 1346987); further: nearly all actives have a fitted effect of over 65% in size
# Conditions: KB-8-5-11 (P-gp overexpressing) viability, CellTiter-Glo, 72 h; series mostly up to 44.5 µM; activity change, negative = cytotoxicity: at the top concentration
# How it was run: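 Human cervical adenocarcinoma KB-8-5-11 cells, selected in colchicine to over-express P-gp and assayed without it, were exposed for 72 h to titrated compounds. An ATP-based luminescent viability signal gave AC50.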
# On the % scale 0 is the no-effect control and ±100 the full control effect; potency means the concentration at half of the fitted maximal effect.
Compound,"activity change, negative = cytotoxicity",outcome,Potency
COc1cc(C2Oc3c(OC)cc(/C=C/C(=O)OC[C@H]4O[C@@H](OC(C)(C)C(=O)O)[C@H](O)[C@@H](O)[C@@H]4O)cc3C2CO)ccc1O (stereo not given in full),5.69% [at 17.3 µM],,
C[C@@H]1C(=O)O[C@H]2CC34[C@H]5C[C@@H](C(C)(C)C)C36[C@@H](OC(=O)[C@@H]6O)O[C@@]4(C(=O)O5)[C@]21O (stereo not given in full),,inactive [at 17.3 µM],
CC[C@H](C)/C=C(C)/C=C/C(=O)Cc1cc(O)c(C)c(O)c1C=O,8.28%,,
C[C@@H]1O[C@@H](O[C@H]2[C@H](O[C@H]3[C@H](O[C@H]4CC[C@@]5(CO)C(CC[C@]6(C)C5CC=C5C7CC(C)(C)C[C@@H](O)[C@]7(C)CC[C@]56C)C4(C)C)O[C@H](C(=O)O)[C@@H](O)[C@@H]3O)OC[C@@H](O)[C@@H]2O)[C@H](O)[C@H](O)[C@H]1O (stereo not given in full),,inactive [at 9.29 µM],
Cc1cn2c(N)c(Cl)cc(C(=O)NCC3CCN(CC(C)C)CC3)c2n1,-23.3%,,
OC[C@H]1O[C@@H](Oc2cc(O)cc(-c3cc4ccc(O)cc4o3)c2)[C@H](O)[C@@H](O)[C@@H]1O,,inactive [at 17.3 µM],
IC(I)I,9.23%,,
CC(=O)c1c(C)cc(O[C@@H]2O[C@H](CO)[C@@H](O)[C@H](O)[C@H]2O)cc1O,,inactive,
CN1CCC(c2c[nH]c3ccc(NC(=O)c4ccc(F)cc4)cc23)CC1,,inactive,
NCc1c[nH]c(=S)n1C1CCc2c(F)cc(F)cc2C1 (stereo not given),1.95%,,
CC(C)CC1(C(=O)OCc2ccc(O[C@@H]3O[C@H](CO)[C@@H](O)[C@H](O)[C@H]3O)cc2)CC(=O)OC(C(=O)O)CC(=O)OCC2OC(O1)C(OC(=O)/C=C/c1ccc(O)cc1)C(O)C2O (stereo not given in full),,inactive [at 9.29 µM],
CC1=CC(=O)C[C@H]2[C@@H]1CC[C@@H](C)[C@]21CO[C@H](c2ccoc2)C1=O,-5.74%,,
C=C1CCC2(OC1)OC1CC3C4CC=C5CC(O)CC(O[C@@H]6OC[C@@H](O)[C@H](O)[C@H]6O)C5(C)C4CCC3(C)C1(O)C2C (stereo not given in full),,inactive [at 17.3 µM],
NCc1ccc(OCCCc2sc(-c3ccc4c(c3)/C(=N/Nc3nc5ccccc5s3)CCC4)nc2C(=O)O)cc1,-26.6%,,
O=C1C[C@@H](c2ccc(O)cc2)Oc2cc(O)ccc21,,inactive,
CC(=O)OCC1=C[C@H](O)[C@@H]2C(C(=O)O)=CO[C@@H](O[C@@H]3O[C@H](CO)[C@@H](O)[C@H](O)[C@H]3O)[C@H]12,4.62% [at 17.3 µM],,
COc1cc(/C=C/C(=O)O[C@H]2[C@H](O)[C@@H](CO)O[C@@]2(CO)O[C@H]2O[C@H](COC(=O)c3ccc(O)cc3)[C@@H](O)[C@H](O)[C@H]2O)cc(OC)c1OC,,inactive [at 17.3 µM],
CCC/C=C/C(=O)O[C@H]1CC(C)(C)CC2[C@]13[C@H](O)O[C@@]21CCC2[C@@]4(C)CC[C@H](O[C@@H]5O[C@H](C(=O)O)[C@@H](O)[C@H](O[C@@H]6O[C@H](CO)[C@H](O)[C@H](O)[C@H]6O[C@@H]6O[C@@H](C)[C@H](O)[C@@H](O)[C@H]6O[C@@H]6OC[C@](O)(CO)[C@H]6O)[C@H]5O[C@@H]5O[C@H](CO)[C@H](O)[C@H](O)[C@H]5O)C(C)(C)C4CC[C@@]2(C)[C@]1(C)C[C@H]3OC(C)=O (stereo not given in full),0.402% [at 9.29 µM],,
COc1ccccc1CC(C(=O)O)N(C)C(=O)c1ccccc1 (stereo not given),7.3%,,
C/C=C(\C)C(=O)O[C@@H]1CC2[C@@H](CC=C3C[C@@H](O[C@H]4C[C@H](OC)[C@H](O[C@H]5C[C@H](OC)[C@H](O[C@H]6C[C@H](OC)[C@H](O[C@H]7C[C@@H](OC)[C@H](O[C@@H]8O[C@H](CO)[C@@H](O)[C@H](O)[C@H]8O)[C@@H](C)O7)[C@@H](C)O6)[C@@H](C)O5)[C@@H](C)O4)CC[C@@]32C)[C@@]2(O)CC[C@H](C(C)=O)[C@@]12C (stereo not given in full),3.56% [at 9.29 µM],,

Compound,"activity change, negative = cytotoxicity",outcome,Potency
CN[C@@H]1[C@@H](O)[C@@H](O[C@@H]2[C@@H](O)[C@H](O[C@H]3O[C@H](CN)[C@@H](O)[C@H](O)[C@H]3O)[C@@H](N)C[C@H]2NC(=O)[C@@H](O)CN)OC[C@]1(C)O,,inactive,
CCNC(=O)[C@@H]1CCCN1C(=O)[C@H](CCCN=C(N)N)NC(=O)[C@H](CC(C)C)NC(=O)[C@@H](C)NC(=O)[C@H](Cc1ccc(O)cc1)NC(=O)[C@H](CO)NC(=O)[C@H](Cc1c[nH]c2ccccc12)NC(=O)[C@H](Cc1cnc[nH]1)NC(=O)[C@@H]1CCC(=O)N1,9.39% [at 17.3 µM],,
COc1cc(C)c(C(=O)O[C@H]2[C@@H](O)[C@H](n3ccc(=O)[nH]c3=O)O[C@@H]2CO)c(OC)c1,7.34% [at 17.3 µM],,
Cc1nn(C)c(COc2ccc(N3CCN(S(=O)(=O)N(C)C)CC3)cc2)c1-c1cccc2c(CCCOc3cccc4ccccc34)c(C(=O)O)n(CCN3CCOCC3)c12,,inactive,
O=C(NN1CCCCC1)c1nn(-c2ccc(Cl)cc2Cl)c(-c2ccc(C#Cc3ccc(C(F)(F)F)cc3)s2)c1CNS(=O)(=O)N1CCCC1,-4.08%,,
COc1cc(O[C@@H]2O[C@H](CO)[C@@H](O)[C@H](O)[C@H]2O)c(CCC(=O)OC[C@H]2O[C@@H](Oc3cc(OC)c(C4OC(=O)C(C)(O)C4O)cc3CCC(=O)O)[C@H](O)[C@@H](O)[C@@H]2O)cc1C1OC(=O)C(C)(O)C1O (stereo not given in full),,inactive [at 9.29 µM],
COc1cc(/C=C/C(=O)OC2[C@H](O)CC(O)(C(=O)O)C[C@H]2O)ccc1O (stereo not given in full),,inactive,
C=C1C[C@]23C[C@H]1CC[C@H]2[C@]1(C)CCC[C@@]2(CO)C(=O)O[C@H]([C@H]21)[C@@H]3O,9.16%,,
CC(C)(O)CNc1nc(Nc2ccnc(C(F)(F)F)c2)nc(-c2cccc(C(F)(F)F)n2)n1,-17.9% [at 17.3 µM],,
CC(C)C[C@@H]1NC(=O)[C@H](CCCN)NC(=O)[C@H](C(C)C)NC(=O)[C@@H]2CCCN2C(=O)[C@@H](Cc2ccccc2)NC(=O)[C@H](CC(C)C)NC(=O)[C@H](CCCN)NC(=O)[C@H](C(C)C)NC(=O)[C@@H]2CCCN2C(=O)[C@@H](Cc2ccccc2)NC1=O (cyclo(V[Orn]L[dF]PV[Orn]L[dF]P)),-1.51%,,
CCCCNC(=O)[C@@H]1Cc2ccccc2N1C(=O)[C@@H](N)CC,,inactive,
C[C@@H]1O[C@@H](O[C@H]2[C@H](OC(=O)[C@]34CCC(C)(C)C[C@H]3C3=CCC5[C@@]6(C)C[C@H](O)[C@H](O[C@@H]7O[C@H](CO[C@@H]8OC[C@H](O)[C@H](O)[C@H]8O)[C@@H](O)[C@H](O)[C@H]7O)C(C)(C)C6CC[C@@]5(C)[C@]3(C)C[C@H]4O)OC[C@@H](O)[C@@H]2O)[C@H](O)[C@H](O[C@@H]2OC[C@](O)(CO)[C@H]2O)[C@H]1O[C@@H]1OC[C@H](O)[C@H](O[C@@H]2OC[C@@H](O)[C@H](O)[C@H]2O)[C@H]1O (stereo not given in full),7.52% [at 9.29 µM],,
O=C(c1ccccn1)c1cnn2c(-c3ccncc3)ccnc12,,inactive,
C=C1CCC2[C@@](C)(C=O)CCC[C@]2(C)[C@H]1CC/C(C)=C/CO (stereo not given in full),0.557%,,
CCC(C)(O)C(O)C(=O)OCc1ccc(O[C@@H]2O[C@H](CO)[C@@H](O)[C@H](O)[C@H]2O)c(OC)c1 (stereo not given in full),2.32% [at 17.3 µM],,
CC1(C)CC(=O)N(CCCCN2CCN(c3ncccn3)CC2)C(=O)C1,-6.57%,,
CCNC(=O)[C@@H]1CCCN1C(=O)[C@H](CCCN=C(N)N)NC(=O)[C@H](CC(C)C)NC(=O)[C@@H](Cc1c[nH]c2ccccc12)NC(=O)[C@H](Cc1ccc(O)cc1)NC(=O)[C@H](CO)NC(=O)[C@H](Cc1c[nH]c2ccccc12)NC(=O)[C@H](Cc1cnc[nH]1)NC(=O)[C@@H]1CCC(=O)N1,,,8.2 µM (active)
CC1(CCC(=O)O)C(=O)C=CC23CC4CC(OC4(C)C2O)C13 (stereo not given),8.84%,,
C=C(C)C1CC2(CO)C(=CC1=O)CCC(O)C2C (stereo not given),7.08%,,
COc1ccc(C(=O)O[C@H]2CC(C)=CC[C@@]3(C)[C@@H](OC(C)=O)C[C@@](O)(C(C)C)[C@H]23)cc1,-2.94% [at 17.3 µM],,
